# Hits are enriched below; roughly 1.8% of the tested compounds scored in any of these assays.
# CFTR F508del cor = F508del CFTR correction, initial screen, CFBE line, single point. CFBE cells, YFP halide quenching; stimulated with forskolin plus potentiator P3; % fluorescence drop versus neutral controls. activity (quench increase), % at 7.58 µM. hit rate 0.36% among 350,000. AID 720511, 2013;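 active = mean added fluorescence quench of at least 8% versus neutral control, with both replicates also reaching 8%; inconclusive = only one of the mean or replicate conditions met; inactive = mean below 8% and not both replicates reaching 8%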;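 note: cells transiently co-express mutant CFTR-F508del with the halide-sensitive YFP; corrector assay measuring rescue of mutant channel to the surface after 24 h compound exposure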
# LGR2 antag = inhibitors of bursicon-induced LGR2 CRE-luciferase signal, primary screen, cell-based, HEK293, CRE-luciferase reporter, bursicon stimulation. hit rate 0.35% among 380,000. bursicon-stimulated, 4 h. inhibition, % at 9.99 µM. Drosophila bursicon receptor LGR2 (rickets);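 active = drop in luminescence signal, shown as inhibition above about 50% in the replicate tests, limit read from the data, passing the limit was not always enough; inconclusive = probably only some replicates passing the limit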;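 note: agonist challenge used bursicon conditioned medium at about half maximal strength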
# PAX8 reporter = inhibitors of PAX8-driven TPO luciferase reporter, primary screen, RMG-I cells, single concentration | SteadyGlo, 24 h | inhibition, % at 12.6 µM | hit rate 1.2% among 360,000;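 active = mean replicate inhibition at least 60% with every replicate also reaching 60%; inconclusive = only one of the two criteria is met; inactive = mean below 60% and not all replicates reaching 60%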;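 note: luciferase light reporting Pax8 driven TPO promoter activity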
# EWS-Fli block = EWS/Fli-driven NR0B1 reporter inhibitors, primary screen, A673 cells, NR0B1 luciferase, luminescence, MLPCN library; viability-normalised; inhibition, % at 12.6 µM; hit rate 0.67% among 350,000; AID 651661, 2012;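 active = mean inhibition of at least 50% after viability correction, with every replicate also passing that limit; inconclusive = mean reaches 50% but only one of two replicates passes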;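 note: firefly luciferase signal divided by Alamar Blue viability fluorescence both relative to DMSO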
# A number is an active result; - = inactive; ? = inconclusive; . = no result shown; ! = not active in a repeat.
SMILES,CFTR F508del cor,LGR2 antag,PAX8 reporter,EWS-Fli block
CN1CCc2c(sc(NC(=O)c3ccc([N+](=O)[O-])o3)c2C(N)=O)C1,-,-,95,67
Cc1cc([N+](=O)[O-])nn1CCCC(=O)Nc1sc2c(c1C(N)=O)CCC(C)C2 (configuration not stated),-,-,97.5,-
Cc1nn(-c2ccccc2Cl)c(Cl)c1/C=N/Nc1cccc(C(=O)O)c1,.,80,-,.
C[C@H]1CN([C@@H](C)CO)C(=O)Cc2cc(NC(=O)CCC(F)(F)F)ccc2O[C@H]1CN(C)Cc1ccc(-c2ccccc2)cc1,-,-,-,-
Cc1cccc(C(=O)Nc2ccc3c(c2)C(=O)NC3=O)c1,-,-,-,-
C=CCN1c2ccccc2[C@]23C[C@@H](C(=O)OC)N(C(=O)c4cccs4)C2=NC(C(=O)OC)=C(C(=O)OC)[C@H]13,8.0,.,-,-
COc1ccc(C(C)=O)cc1CN(C)C,.,.,-,.
C[C@H]1CN([C@@H](C)CO)C(=O)Cc2cc(NC(=O)CCCCCC(=O)Nc3ccccc3N)ccc2O[C@@H]1CN(C)Cc1ccc(-c2ccccc2)cc1,-,-,-,-
CO[C@H]1CN(C)C(=O)c2cc(NC(=O)c3nc4ccccc4s3)ccc2OC[C@H](C)N(Cc2cccnc2)C[C@H]1C,-,-,88,-
CCCCN1C(=O)C(=O)NC[C@@H]1C(C)O (some centres not stated),-,.,-,-
CC(C(=O)O)c1ccc(N2Cc3ccccc3C2=O)cc1 (configuration not stated),-,.,-,51
CCNC(=O)C1CCCN(C(=O)c2cnc3ccccc3n2)CC1 (configuration not stated),-,-,-,-
CCCOc1ccc(C(=O)CCCC(=O)c2ccc(OCCC)cc2)cc1,8.3,-,-,-
C#CC(=O)N(c1ccc(OC)cc1OC)C(C(=O)NC1CCCC1)c1cccs1 (configuration not stated),-,97,93,61
Cc1ccc2sc(N(CCCN(C)C)C(=O)CCS(=O)(=O)c3ccccc3)nc2c1C,-,-,81,.
O=C(Nc1ccccc1N1CCN(C(=O)c2ccccc2)CC1)c1ccc([N+](=O)[O-])o1,-,-,68,-
O=C(OCc1ccccc1)N(CCCCN(CCCNCc1ccccc1)C(=O)OCc1ccccc1)CCCNCc1ccccc1,-,-,98,?
C[C@@H]1CCCCO[C@@H](CN(C)Cc2ccc(C(F)(F)F)cc2)[C@@H](C)CN([C@H](C)CO)C(=O)c2cc(NS(=O)(=O)c3ccc(Cl)cc3)ccc2O1,-,-,-,-
Nc1nc(CN2CCN(c3ccccn3)CC2)nc(Nc2ccc(F)cc2)n1,.,.,-,.
C[C@H](CO)N1C[C@H](C)[C@H](CN(C)S(=O)(=O)c2ccc(Cl)cc2)OCc2ccccc2-c2c(n(C)c3ccccc23)C1=O,-,-,87.8!,-
O=C(COc1ccccc1)NNc1nc2c(F)cc(F)cc2s1,-,-,-,-
Cc1ccc(-c2cc(C(=O)NCc3cnn(C)c3C)c3cc(Br)ccc3n2)cc1,.,.,-,.
COc1ccc(S(=O)(=O)Nc2ccc3c(c2)C(=O)N([C@H](C)CO)C[C@@H](C)[C@H](CN(C)Cc2ccc(C(F)(F)F)cc2)OCCCC[C@@H](C)O3)cc1,-,-,-,-
CCCCOc1ccc(C(=O)CCN2CCCCC2)cc1,-,-,-,-
C[C@@H]1CN([C@@H](C)CO)C(=O)c2cc(NS(=O)(=O)c3ccccc3)ccc2O[C@@H](C)CCCCO[C@@H]1CN(C)C(=O)Nc1cccc2ccccc12,-,-,-,-
COc1cc(C(=O)NCCOc2cc(C)cc(C)c2)cc(OC)c1OC,-,-,-,53.0
COc1ccc(N2CC(C(=O)Nc3nc4ccc(S(C)(=O)=O)cc4s3)CC2=O)cc1 (configuration not stated),-,-,-,-
CCC(C)NS(=O)(=O)c1ccc(NC(=O)C(Sc2ccccc2)c2ccccc2)cc1 (configuration not stated),-,-,-,-
O=C(C[C@H]1CC[C@@H]2[C@H](COC[C@H](O)CN2C(=O)c2ccncc2)O1)NCc1cccc(F)c1,-,-,-,-

# High-throughput results as filed in PubChem BioAssay.
